The source of these data is PubChem BioAssay.

Inconclusive results are not listed. The source made the active and inactive calls.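 Rule for the calls: active = cell viability at or below a set limit in both duplicate runs, the limit being the all-compound median minus 4 SD (cut at about 23% in these data, passing the limit was not always enough); inconclusive = no clear call, values can overlap the other calls; inactive = the rest.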

This assay can be described thus: viability of HCT116 without oncogenic beta-catenin – human colon tumor cells, pilot screen (AID 823).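 Note: 0% = wells killed by 20 µM Hyamine and 100% = untreated DMSO cell wells.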 To be noted: HCT116 beta-catenin knockout viability, CellTiter-Glo, 60 h; at 10 µM; hits give low values. (In general: In ATP-based viability assays light output follows the ATP content of the culture.)
By viability is commonly meant a read-out of living cells in per cent, often relative to untreated cells. As for `CCOc1ccc(-n2c(Cc3cc(=O)[nH]c(=O)[nH]3)nnc2SCC(=O)NC2CCCC2)cc1`, the viability was 101% (inactive).

Take `Cc1cccc(CSc2nnc(-c3ccccn3)n2N)c1`: the viability was 103% (inactive).

As to `CC1(C)C(c2ccc(Cl)cc2)=[N+]([O-])C2(CCCC/C2=N\O)N1O` (centres undefined), the viability was 96.5% (inactive). Take `COc1ccc(OCc2nnc3n2N=C(c2ccc(OC)cc2)CS3)cc1`: the viability is 69.9% (inactive).

Take `COc1ccc(-c2ccc(=O)n(CC(=O)N3CCN(c4ccccc4OC)CC3)n2)cc1`: the viability is 89.7% (inactive).

Regarding `CC(C)=CC1C(C(=O)Nc2ccc(Br)cn2)C1(C)C` (centres undefined), the viability is 60.7% (inactive).

As for `Cc1ccc(-n2c(C)cc(C(=O)OCC(=O)N(C)C3CCS(=O)(=O)C3)c2C)cc1` (centres undefined), the viability is 91.7% (inactive). As for `CC(C)Cc1ccc(C#N)c(SCC(N)=O)n1`, the viability is 97.2% (inactive).

Take `Cc1csc2nc(CNS(=O)(=O)N(C)C)cn12`: the viability is 95.2% (inactive). For `CN(C)c1ccc(NC(=O)c2cccc(N3C(=O)CCC3=O)c2)cc1`, the viability was 106% (inactive). For `Cn1c(Cn2c(=O)sc3ccccc32)nnc1SCc1cccnc1`, the viability was 96.6% (inactive). Consider `CCCn1c(=S)[nH]c2cc(C(=O)NCC3CCCO3)ccc2c1=O` (centres undefined), for which the viability was 104% (inactive). Turning to `O=C(Nc1nnc(-c2ccc3c(c2)OCCO3)o1)c1ccc(Cc2ccccc2)cc1`, the viability is 46.1% (inactive).

As to `COc1ccccc1OCC(=O)NC1CCCCCC1`, the viability is 96.3% (inactive). The value for `COc1cccc(-n2c(=O)[nH]cc(C(=O)Nc3ccc(NC(C)=O)cc3)c2=O)c1` was 106% (inactive); that for `CCCC1(C(=O)O)NC(c2ccccc2O)C2C(=O)N(c3cccc(Cl)c3)C(=O)C21` (centres undefined) was 107% (inactive). Under `CCCC(=O)NCCCCNC(=O)CCC` stands 96.4% (inactive); under `CCc1ccccc1NC1c2ccccc2C(=O)N1Cc1ccco1` (centres undefined), 97.1% (inactive); under `CC(C)C(NS(=O)(=O)c1ccc2c(c1)oc(=O)n2C)C(=O)N1CCN(c2ccccc2F)CC1` (centres undefined), 86.9% (inactive).

With `CC1(C)NC(C)(C)c2nonc2/C1=N\O`, the viability was 99.3% (inactive). For the molecule `CC(C)NS(=O)(=O)c1ccc2c(c1)oc(=O)n2C`, the viability is 106% (inactive). In the case of `CCn1c(SCC(=O)Nc2nnc(C)s2)nc2c(c1=O)SC(C)C2` (centres undefined), the viability is 103% (inactive). `CCOc1ccccc1N1C(=O)CC(Nc2ccc(N3CCOCC3)cc2)C1=O` (centres undefined): the viability is 101% (inactive). For `COc1ccc(-n2nnc3c(=O)n(CC(=O)OCc4ccccc4)cnc32)cc1`, the viability is 98.7% (inactive). For `O=C(Cn1cc2c(n1)CCCC2)NCc1cccc(Cl)c1`, the viability was 107% (inactive). For `Cc1cc2cc(CNC(=O)Cc3cccs3)ccc2n1C`, the viability was 74.9% (inactive).

Turning to `c1ccc(-c2noc(CN3CCN(c4ccccc4)CC3)n2)cc1`, the viability was 94.5% (inactive). The value for `O=C(CC1Sc2ncnn2C1=O)Nc1ccc(Br)cc1` (centres undefined) was 106% (inactive).

Regarding `COc1ccc(C2NC(=O)NC(O)(C(F)(F)F)C2C(=O)c2ccc(C)cc2)cc1` (centres undefined), the viability is 100% (inactive). As for `Cc1c(C(=O)Nc2ccc(F)cc2)oc2ccc(S(=O)(=O)N3CCCC3)cc12`, the viability was 101% (inactive). As for `O=C(Nn1nnnc1Nc1ccccc1)C12CC3CC(CC(C3)C1)C2`, the viability is 85.2% (inactive). Regarding `Cn1c(=O)n(C)c2cc(CN3C(=O)OC(C)(C)C3(C)O)ccc21` (centres undefined), the viability is 105% (inactive). For `CCOC(=O)N1CCC(NC(=O)CS(=O)(=O)Cc2nc(-c3ccc(C)cc3)oc2C)CC1`, the viability is 75.3% (inactive). In the case of `COc1ccc(O)c(C(=O)c2cnn(C(=O)c3cc(C)oc3C)c2)c1`, the viability is 97.2% (inactive). Regarding `Cn1nnnc1SCc1ccc(F)cc1`, the viability is 98.1% (inactive).

`O=C(Nc1ccccc1Cl)N1CCN(c2ccc3nnc(-c4ccccc4)n3n2)CC1`: the viability is 79.4% (inactive). On to `Cc1nc2sc(C(c3cccs3)N3CCN(Cc4ccccc4)CC3)c(O)n2n1` (centres undefined), for which the viability was 101% (inactive). `COc1ccc(Cc2nnc(-c3cccc(C)c3)o2)cc1OC`: the viability was 95.4% (inactive).

Consider `COc1ccc(NC(=O)CN(c2cc(C)cc(C)c2)S(=O)(=O)c2c(C)n[nH]c2C)cc1`, for which the viability was 102% (inactive).
